PME-1 primary = blocks human protein phosphatase methylesterase 1. inhibition, % at 5.9 µM. hit rate 0.53% among 320,000. Q9Y570. recombinant PME-1, FP-Rh probe fluorescence polarization. AID 2130;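 active = inhibition above the campaign mean of all compounds plus 3 SD, cut at about 26% in these data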;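 note: competitive labeling of PME-1 active site by serine hydrolase directed probe; 0% = PME-1 with DMSO and 100% = wells lacking PME-1 enzyme; inhibitors block probe labeling so polarization falls and inhibition rises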
pPAFAH FP inh = pPAFAH (human) enzyme inhibition | recombinant pPAFAH, FP-rhodamine probe fluorescence polarization | inhibition, % at 3.39 µM | hit rate 1.5% among 330,000 | AID 463082;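 active = inhibition above the mean inhibition across the screen plus 3 SD, cut at about 25% in these data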;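 note: inhibitors block binding of the rhodamine activity-based probe so polarization drops; 0% = enzyme with DMSO and 100% = wells lacking pPAFAH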
Target sequence (Q13093 whole entry, looked up): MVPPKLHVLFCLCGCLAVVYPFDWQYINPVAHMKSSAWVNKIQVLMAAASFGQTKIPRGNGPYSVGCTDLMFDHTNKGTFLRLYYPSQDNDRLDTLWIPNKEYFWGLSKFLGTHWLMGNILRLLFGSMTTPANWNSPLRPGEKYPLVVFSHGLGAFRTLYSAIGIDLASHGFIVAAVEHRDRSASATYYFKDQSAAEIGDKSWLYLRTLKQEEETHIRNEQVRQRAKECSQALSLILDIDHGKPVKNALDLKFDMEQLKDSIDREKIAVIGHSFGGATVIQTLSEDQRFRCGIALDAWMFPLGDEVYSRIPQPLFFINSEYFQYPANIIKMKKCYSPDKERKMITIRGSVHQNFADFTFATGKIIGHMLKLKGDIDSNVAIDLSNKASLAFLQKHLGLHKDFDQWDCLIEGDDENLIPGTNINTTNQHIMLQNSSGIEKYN
PAFAH2 inh = PAFAH2 (human) inhibition. Q99487. hit rate 0.99% among 340,000. recombinant PAFAH2, FP-rhodamine activity probe, fluorescence polarization. AID 492956. inhibition, % at 3.39 µM;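 active = inhibition above the mean over all tested compounds plus 3 SD, cut at about 30% in these data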;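 note: inhibitors block probe labeling of enzyme so polarization drops; 0% = enzyme with DMSO and 100% = wells lacking PAFAH2 protein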
Fam108B inh = blocks mouse Fam108B hydrolase in RBBP9 counter-screen. recombinant Fam108B, FP-Rh probe fluorescence polarization. inhibition, % at 9.51 µM. hit rate 0.33% among 300,000;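 active = inhibition above the screen mean inhibition plus 3 SD, computed separately per campaign, cut at about 18% in these data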;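 note: inhibitors lower polarization as less probe binds the enzyme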
PAFAH1B2 inh = PAFAH1B2 (human) inhibition | P68402 | recombinant PAFAH1B2, FP-rhodamine activity probe, fluorescence polarization | inhibition, % at 3.39 µM | hit rate 1.2% among 340,000 | AID 492953;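 active = inhibition above the mean of all tested compounds plus 3 SD, cut at about 24% in these data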;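 note: 0% = enzyme with DMSO and 100% = wells lacking PAFAH1B2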
Target sequence (P68402 whole entry, looked up): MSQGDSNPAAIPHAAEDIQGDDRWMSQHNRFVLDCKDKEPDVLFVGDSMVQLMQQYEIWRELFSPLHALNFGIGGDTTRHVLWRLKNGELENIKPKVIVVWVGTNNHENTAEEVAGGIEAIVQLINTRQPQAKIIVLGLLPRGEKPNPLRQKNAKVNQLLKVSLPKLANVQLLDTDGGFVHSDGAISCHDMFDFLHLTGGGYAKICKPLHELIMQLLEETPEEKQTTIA
PAFAH1B3 FP inh = inhibitors of human PAFAH1B3. Q15102. inhibition, % at 3.39 µM. recombinant PAFAH1B3, FP-rhodamine probe, fluorescence polarization. hit rate 0.28% among 340,000. AID 492972;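 active = inhibition above the screen-wide average of all tested compounds plus 3 SD, cut at about 25% in these data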;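 note: 0% = enzyme with DMSO only and 100% = wells lacking PAFAH1B3 protein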
PAFAH2 confirm = confirmation of human PAFAH2 inhibitors; shares compounds with PAFAH2 inh; recombinant PAFAH2, FP-rhodamine activity probe, fluorescence polarization; inhibition, % at 3.39 µM; hit rate 65% among 2,300; AID 493030;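 active = mean inhibition over three repeats above a set limit taken from the earlier primary screen, cut at about 30% in these data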;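 note: inhibitor blocks binding of rhodamine activity probe so polarization falls; 0% = enzyme with DMSO and 100% = wells lacking PAFAH2 protein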
The depositor's hits bear a star; . = no result shown. Shown are actives, neighbours in structure and some others; about 2.8% of the full set was active somewhere.

SMILES | PME-1 primary | pPAFAH FP inh | PAFAH2 inh | Fam108B inh | PAFAH1B2 inh | PAFAH1B3 FP inh | PAFAH2 confirm
CCc1cccc(CC)c1NC(=O)COC(=O)CC1c2ccccc2CCN1S(=O)(=O)c1ccccc1 (configuration not stated) | 17 | 23 | 35* | -6 | 3 | 0 | 21
O=C(COC(=O)c1ccc(Cl)c(S(=O)(=O)N2CCCC2)c1)NC1CCCCC1 | 5 | 11 | 36* | -1 | 3 | 9 | 16
CCN(CC)c1ccc(S(=O)(=O)N2CCOCC2)cc1NC(=O)COC(=O)/C=C/c1ccco1 | . | . | 55* | . | 2 | -3 | 42*
CNC(=O)N(O)C1N(C)C(=O)N(Cc2ccccc2)C1(C)C (configuration not stated) | 0 | 0 | -2 | -3 | 3 | 2 | .
Cc1cc(C)c(C)c(OCCCCN2CCCCC2)c1 | 2 | -4 | -1 | -1 | 2 | 3 | .
O=C(Nc1nc(-c2ccccc2)cs1)NC1CCCCC1 | 3 | 0 | 30* | 0 | 6 | 4 | 1
Cc1cc(=O)oc2c3c(cc(OCC(=O)NCC(=O)N[C@H](C(=O)O)C(C)C)c12)OC(C)(C)CC3 | 3 | 13 | 14 | 2 | 3 | 11 | .
O=C(NCC1CCCO1)c1sc2cc(Cl)ccc2c1Cl (configuration not stated) | 4 | 8 | 4 | 3 | -2 | 5 | .
COCCOC(=O)c1c(C)n(C)c2ccc(OC(=O)C3CC3)cc12 | 13 | 20 | 39* | 0 | 1 | -3 | 26
COc1ccc(C(=O)OCC(=O)NC2CCCC2)cc1OC | 2 | 6 | 76* | 2 | 2 | 5 | 80*
CC1CC1C(=O)OCC(=O)Nc1cc(S(=O)(=O)N2CCCCC2)ccc1Cl (configuration not stated) | . | 8 | 72* | . | 7 | 7 | 60*
CCC(CC)NC(=O)COC(=O)c1cc(Br)ccc1Cl | 1 | 6 | 33* | -3 | 3 | 0 | 26
CC(=O)NC(c1ccccc1)c1cc([N+](=O)[O-])c2cccnc2c1O (configuration not stated) | -1 | 13 | 7 | 1 | 3 | 8 | .
Cc1cc(C)n(-c2ccc(C(=O)OCC(=O)Nc3ccccc3[N+](=O)[O-])cc2)n1 | -2 | 17 | 11 | -6 | 2 | 2 | .
CCOc1ccc(NS(=O)(=O)c2cc(C(=O)N3CCCC3)ccc2Cl)cc1 | 0 | 2 | -1 | -1 | 1 | 1 | .
O=C1c2ccccc2[C@@H]2C[C@@H](O)[C@H](Nc3cccc(C(F)(F)F)c3)CCN12 | . | 23 | 40* | . | 5 | 11 | 30*
O=C(COC(=O)/C=C/c1ccccc1)Nc1ccccc1Br | 1 | 9 | 64* | 2 | 3 | -3 | 54*
CCOC(=O)c1c(C)oc2c1c(C(c1ccccc1)N1CCOCC1)c(O)c1ccccc12 (configuration not stated) | 5 | 13 | 0 | 3 | 4 | 8 | .
CN(C)c1ccc(C(=O)OCc2ccc(Br)cc2)cc1 | 3 | 10 | 34* | 0 | 12 | -2 | 35*
COc1cccc(C(=O)OCC(=O)N2CCc3ccccc32)c1OC | . | . | 43* | . | 2 | 5 | 43*
COc1ccc(Cl)cc1C(=O)OCC(=O)NC1CCCC(C)C1C (configuration not stated) | . | . | 35* | . | 7 | 3 | 26
Cc1ccc(C(=O)NCCc2c[nH]c3ccccc23)s1 | 5 | 9 | 7 | -4 | -3 | 8 | .
CCCCNC(=O)COC(=O)c1ccc(Cl)c(S(=O)(=O)N2CCCC2)c1 | -2 | 13 | 44* | -7 | 4 | 9 | 21
O=C(COC(=O)c1ccc2c(c1)C(=O)N(Cc1ccncc1)C2=O)Nc1cccc2ccccc12 | -13 | -3 | 2 | -7 | 1 | 3 | .
C[C@H](CO)N1C[C@H](C)[C@@H](CN(C)S(=O)(=O)c2ccccc2)Oc2ccc(NS(=O)(=O)c3cccs3)cc2C1=O | . | 0 | 13 | . | 7 | 14 | .
SMILES | PME-1 primary | pPAFAH FP inh | PAFAH2 inh | Fam108B inh | PAFAH1B2 inh | PAFAH1B3 FP inh | PAFAH2 confirm
Cc1cccc(-c2nc3ccccc3c3nncn23)c1 | 0 | -6 | 159* | -2 | -1 | -1 | 5
O=C(c1ccc2oc(Cc3ccc(Cl)cc3)nc2c1)N1CC[C@H](O)C1 | 2 | 6 | 71* | 5 | 7 | 4 | 63*
O=C(COC(=O)c1ccccc1)NC1CCCCCC1 | . | 7 | 86* | . | 4 | 8 | 78*
COc1ccc(-n2c(C)cc(C(=O)Cn3nc(C(=O)O)c4ccccc4c3=O)c2C)cc1 | -14 | -1 | -3 | -4 | 7 | 6 | .
Cc1ccc(-c2nc3s/c(=C\c4ccco4)c(=O)n3n2)cc1 | -13 | 1 | 4 | 7 | 2 | 12 | .
Cc1c(C)c2c(OCC(=O)Nc3cccnc3)cc3c(c2oc1=O)CCC(C)(C)O3 | 1 | 20 | 33* | 2 | 4 | 10 | 11
CC(=O)N=c1sccn1CC(O)c1ccc(Br)cc1 (configuration not stated) | -2 | 3 | -7 | -2 | -4 | 6 | .
COc1ccc(CC(=O)OCC(=O)Nc2cccc(Br)c2)cc1 | 1 | 20 | 7 | -5 | 4 | -2 | .
CCOc1cccc(/C=N/NC(=S)Nc2ccccc2[N+](=O)[O-])c1O | 12 | 17 | 45* | 9 | 5 | 15 | 20
C/C(CC(=O)Nc1ccc(N(C)C)cc1)=N\NC(=O)c1ccc(F)cc1 | 0 | 1 | -7 | 2 | 0 | 5 | .
COCCNC(=O)c1cc(-c2ccccc2)n(Cc2cc(C)no2)n1 | 2 | 1 | 0 | 2 | 1 | 7 | .
CCN(CC)S(=O)(=O)c1ccc2c(c1)nc(CCC(=O)OCC(=O)Nc1cc(OC)cc(OC)c1)n2C | 1 | 10 | 52* | -4 | 3 | 2 | 36*
CN(Cc1cnccn1)Cc1nc(Cc2ccccc2Cl)no1 | -1 | 6 | -2 | 1 | 3 | -1 | .
Cc1ccc(C(=O)OCC(=O)NCCC2=CCCCC2)s1 | 4 | 20 | 61* | -2 | 1 | -1 | 60*
CCOc1ncccc1C(=O)OCC(=O)c1ccc(Br)s1 | . | 12 | 50* | . | 1 | 2 | 35*
CCCNC(=O)c1ccc2c(=O)c(O)c(-c3ccc(F)cc3)[nH]c2c1 | 16 | 13 | 11 | 4 | 14 | 25 | .
COc1cccc(-c2nc(-c3ccc4c(c3)-c3ccccc3S4(=O)=O)c(-c3ccccc3)[nH]2)c1OC | -9 | 5 | -4 | -8 | -4 | -8 | .
Cc1cc(N2CCC(N(C)C3CCCC3)CC2)nc2cc(O)ccc12 | -2 | 1 | -1 | -3 | 8 | 6 | .
CN(C(=O)CSc1nnc(-c2ccco2)n1Cc1ccccc1)C1CCS(=O)(=O)C1 (configuration not stated) | 3 | 1 | 0 | . | -4 | 2 | .
O=C(COC(=O)C1CC1)Nc1ccc([N+](=O)[O-])cc1C(F)(F)F | 6 | 13 | 53* | . | -4 | 5 | 45*
CCc1cccc(NC(=O)COC(=O)/C=C/c2cccs2)c1 | -4 | 17 | 73* | -4 | 3 | 1 | 78*

Screening data: PubChem BioAssay, The Scripps Research Institute Molecular Screening Center
